Reference: a collection of fitness landscapes (doi:10.1016/j.celrep.2020.107928)
The full ranking holds about 81,000 sequences; the median of “one-hybrid fitness for binding NBS DNA” is about -0.1, and the highest 2% start at about 0.36. The sample as a whole holds a higher share of the highest values than the screen did.

B1: Caulobacter ParB omega fusion; a variant is named by its letters at X, in order, B8GW30 (parent)
chain: MESVVVGEPGMSEGRRGLGRGLSALLGEVDAAPAQAPGEQLGGSREAPIEILQRNPDQPRRTFREEDLEDLSNSIREKGVLQPILVRPSPDTAGEYQIVAGERAWRAAQRAGLKTVPIMVRELDDLAVLEIGIIENVQRADLNVLEEALSYKVLMEKFERTQENIAQTIGKSXSHVANXMRLLXLPDEVQSYLVSGELTAXHARAIAAAADPVALAKQIIEGGLSVRETEALARKAPNLSAGKSKGGRPPRVKDTDTQALESDLSSVLGLDVSIDHRGSTGTLTITYATLEQLDDLCNRLTRGI

Variants of: B1
Assay: one-hybrid fitness for binding NBS DNA (the Noc-binding site; scaled: cognate 1, non-cognate 0); higher = stronger binding
Conditions: with NBS DNA site
Outline: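 In E. coli USO, a HIS3 reporter with its site placed 19 bp from the promoter was used to select Caulobacter ParB variants randomised at four specificity codons. Growth lasted 48 hours at 37°C on histidine-free M9 containing 0.1 mM IPTG and 5 mM 3-AT. Fitness was taken as the log change in variant-to-wild-type read ratio from Illumina sequencing of pre- and post-selection plasmids, rescaled between the non-cognate and cognate sites.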

Variant | one-hybrid fitness for binding NBS DNA
QSIQ | ≤ 0.2
KPVS | ≤ 0.2
YYMR | ≤ 0.2
RFQM | ≤ 0.2
GDHK | ≤ 0.2
LAMD | ≤ 0.2
SSIR | ≤ 0.2
QRAN | 0.39
QCAN | ≤ 0.2
QRFN | 0.353
RKKY | 0.38
RKKD | ≤ 0.2
RCKY | 0.318
RKRY | 0.366
RKKS | 0.653
RKDY | ≤ 0.2
RKYY | ≤ 0.2
RKVD | ≤ 0.2
RKVS | 0.426
RKVN | ≤ 0.2
RKKP | ≤ 0.2
RKVY | ≤ 0.2
HLAI | ≤ 0.2
KRLI | ≤ 0.2

Variant | one-hybrid fitness for binding NBS DNA
TRHK | ≤ 0.2
TTRF | ≤ 0.2
RAYA | ≤ 0.2
ISTD | ≤ 0.2
AALA | ≤ 0.2
TDSY | ≤ 0.2
AIFT | ≤ 0.2
PYDR | ≤ 0.2
VNLC | ≤ 0.2
PDQF | ≤ 0.2
RKKN | 0.252
RKVH | 0.211
RKKH | 0.465
LEGG | ≤ 0.2
TKHA | ≤ 0.2
QTGN | 0.255
QTGP | ≤ 0.2
QTGD | ≤ 0.2
QTGS | 0.557
QTGC | 0.246
QTGH | 0.424
LWYM | ≤ 0.2
PADY | ≤ 0.2
QSPS | ≤ 0.2

Variant | one-hybrid fitness for binding NBS DNA
CWIG | 0.406
QSRS | 0.64
QCYS | 0.432
QCDS | 0.28
CWRG | ≤ 0.2
QSIS | 0.232
CWIS | ≤ 0.2
QPYS | ≤ 0.2
QCPS | 0.299
QCIS | 0.364
QSYS | 0.337
PLRP | ≤ 0.2
SMYN | ≤ 0.2
RGCR | ≤ 0.2
TCIC | ≤ 0.2
TTYN | ≤ 0.2
TLLD | ≤ 0.2
KIRT | ≤ 0.2
QCRS | 0.748
QPRS | ≤ 0.2
QCRP | 0.352
RTTP | ≤ 0.2
RTTH | 0.24
RCTS | 0.516

Variant | one-hybrid fitness for binding NBS DNA
RLTP | ≤ 0.2
RATS | 0.433
RATH | ≤ 0.2
RLTS | 0.396
RATD | ≤ 0.2
RFTS | 0.285
RPTS | ≤ 0.2
RTTS | 0.484
RLTH | ≤ 0.2
YRMT | ≤ 0.2
EQDS | ≤ 0.2
AANY | ≤ 0.2
LYKT | ≤ 0.2
ECMG | ≤ 0.2
FKTC | ≤ 0.2
RSTS | 0.433
RSTH | ≤ 0.2
RSTD | ≤ 0.2
RKTS | 0.583
RHTN | ≤ 0.2
RITN | ≤ 0.2
RKTD | ≤ 0.2
RKTH | 0.233
RHTS | 0.446

Variant | one-hybrid fitness for binding NBS DNA
RHTP | ≤ 0.2
RITS | 0.384
RITH | ≤ 0.2
LQLL | ≤ 0.2
ECRD | ≤ 0.2
QQMC | ≤ 0.2
IARN | ≤ 0.2
SSHP | ≤ 0.2
VQNC | ≤ 0.2
RMTS | 0.433
RMTD | ≤ 0.2
RMTN | ≤ 0.2
YHNT | ≤ 0.2
PFSK | ≤ 0.2
QCMS | 0.379
QKMS | 0.414
QRMQ | 0.385
QPMS | ≤ 0.2
QAMQ | ≤ 0.2
QKMD | ≤ 0.2
QCMK | ≤ 0.2
QRMK | 0.404
QSMK | ≤ 0.2
QSMQ | ≤ 0.2

Variant | one-hybrid fitness for binding NBS DNA
QKMH | ≤ 0.2
QSMS | 0.302
GNCM | ≤ 0.2
LRKY | ≤ 0.2
GYLG | ≤ 0.2
KRMH | ≤ 0.2
FYYR | ≤ 0.2
DHLS | ≤ 0.2
ANLH | ≤ 0.2
SFVC | ≤ 0.2
PQMI | ≤ 0.2
AHHY | ≤ 0.2
RHNK | ≤ 0.2
QMCI | ≤ 0.2
PANW | ≤ 0.2
VVKL | ≤ 0.2
QRMP | ≤ 0.2
QTMN | ≤ 0.2
QTMS | 0.463
QRMD | 0.26
QRMH | 0.499
QCMY | ≤ 0.2
QRML | 0.219
QRMY | 0.463

Variant | one-hybrid fitness for binding NBS DNA
QRMS | 0.623
QPMY | ≤ 0.2
QRMN | 0.295
QTMH | 0.263
YNGT | ≤ 0.2
HRHE | ≤ 0.2
VIRT | ≤ 0.2
WQEG | ≤ 0.2
FKND | ≤ 0.2
AVDT | ≤ 0.2
IGHS | ≤ 0.2
QQPH | ≤ 0.2
QQIT | 0.389
QQID | ≤ 0.2
QQPS | 0.26
QQPT | 0.379
QQIS | 0.352
MQSG | ≤ 0.2
VVCV | ≤ 0.2
YLMA | ≤ 0.2
QYTS | 0.396
QYTR | 0.572
QYTY | ≤ 0.2
QYTT | 0.401

Variant | one-hybrid fitness for binding NBS DNA
QYTD | ≤ 0.2
QYTP | ≤ 0.2
QYTH | 0.202
QYTM | ≤ 0.2
QYTN | ≤ 0.2
AEMG | ≤ 0.2
GTMM | ≤ 0.2
HAVV | ≤ 0.2
QQDR | 0.388
QQNH | 0.355
QQND | ≤ 0.2
QQDP | ≤ 0.2
QQNR | 0.786
QQDC | ≤ 0.2
MWSL | ≤ 0.2
SQER | ≤ 0.2
THTW | ≤ 0.2
TSGY | ≤ 0.2
ASWL | ≤ 0.2
TAQM | ≤ 0.2
QTME | ≤ 0.2
QAAR | 0.511
QAFR | 0.427
QAAN | ≤ 0.2

Variant | one-hybrid fitness for binding NBS DNA
QAFD | ≤ 0.2
QAFS | 0.218
QAAD | ≤ 0.2
PSVW | ≤ 0.2
VMFK | ≤ 0.2
EIKV | ≤ 0.2
RPPM | ≤ 0.2
RALR | 0.32
RADR | ≤ 0.2
RAYR | 0.412
RANN | ≤ 0.2
RAPR | ≤ 0.2
RANR | 0.507
RAGR | 0.471
RAGP | ≤ 0.2
RAGH | ≤ 0.2
RAIR | 0.207
RAWR | 0.248
RARR | 0.635
YIKT | ≤ 0.2
MVAC | ≤ 0.2
NQHS | ≤ 0.2
NVTV | ≤ 0.2
SDLG | ≤ 0.2

Variant | one-hybrid fitness for binding NBS DNA
PSTD | ≤ 0.2
PRAY | ≤ 0.2
THTY | ≤ 0.2
TQQW | ≤ 0.2
PELM | ≤ 0.2
PRWT | ≤ 0.2
RAQH | ≤ 0.2
RAQM | ≤ 0.2
RAHR | 0.487
RASP | ≤ 0.2
RACP | ≤ 0.2
RAHH | ≤ 0.2
RACR | 0.379
RASR | 0.417
RAHP | ≤ 0.2
RAQR | 0.43
RASD | ≤ 0.2
RACH | ≤ 0.2
FSRL | ≤ 0.2
GGQY | ≤ 0.2
MRLP | ≤ 0.2
AHPF | ≤ 0.2
YNKI | ≤ 0.2
KTLA | ≤ 0.2

Variant | one-hybrid fitness for binding NBS DNA
NNIC | ≤ 0.2
PFKH | ≤ 0.2
HTRG | ≤ 0.2
QMRS | 0.691
QMRP | 0.291
QMRH | 0.584
QMRF | 0.303
QMYS | 0.405
QMDN | ≤ 0.2
QMRN | 0.439
QMYN | ≤ 0.2
QMRD | 0.277
QMPS | 0.235
QMIS | 0.289
QMLS | 0.317
AQGA | ≤ 0.2
NRGC | ≤ 0.2
PIMT | ≤ 0.2
PWNH | ≤ 0.2
RINY | ≤ 0.2
GPRC | ≤ 0.2
TMHE | ≤ 0.2
KEWT | ≤ 0.2
MTEF | ≤ 0.2

Variant | one-hybrid fitness for binding NBS DNA
QMAD | ≤ 0.2
QMAH | 0.231
QMAS | 0.389
VIGG | ≤ 0.2
QTSK | 0.224
QMKK | 0.436
QCKK | 0.485
QMWK | ≤ 0.2
QMPK | ≤ 0.2
QLKK | 0.346
QTKK | 0.596
QKKK | 0.437
QTVK | ≤ 0.2
QKIK | ≤ 0.2
QPKK | ≤ 0.2
QKVK | ≤ 0.2
THAP | ≤ 0.2
SMSM | ≤ 0.2
VLYQ | ≤ 0.2
MNTI | ≤ 0.2
MEPN | ≤ 0.2
DERT | ≤ 0.2
AAYK | ≤ 0.2
LNIG | ≤ 0.2

Variant | one-hybrid fitness for binding NBS DNA
VYES | ≤ 0.2
PHHR | ≤ 0.2
NAEF | ≤ 0.2
NGVK | ≤ 0.2
AANT | ≤ 0.2
QRVK | 0.218
QHRK | 0.362
QRKK | 0.777
QAVK | ≤ 0.2
QHKK | 0.416
QSKK | 0.412
QAKK | 0.396
QRLK | 0.329
QAHK | ≤ 0.2
QHQK | ≤ 0.2
QSVK | ≤ 0.2
QIKK | 0.243
TDTW | ≤ 0.2
